B2AR arrestin: qHTS assay of beta-arrestin-biased ligands of beta2-adrenergic receptor. Beta-2 adrenergic receptor (Homo sapiens), P07550. beta-arrestin recruitment to beta2AR, cell-based reporter. Potency, µM (top dose mostly 46.1 µM), for the others: top-dose activation, most hits filed as activators. 330,000 tested, 0.02% active. AID 492947, 2010;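 note: potency is the fitted concentration of half-maximal effect; 0% = DMSO controls and full agonism = EC100 isoproterenol or metaproterenol; nearly all actives have a fitted effect of over 65% in size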
TSHR antagonist: Antagonists of the Thyroid Stimulating Hormone Receptor: HTS campaign; Thyrotropin receptor (Homo sapiens), P16473; TSHR-expressing cells, TSH-stimulated cAMP HTRF, 2 h; stronger effect = lower value; activity change, negative = inhibition, % at 11.5 µM; 330,000 tested, 0.2% active; AID 504810, 2011;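 active = activity change below a set negative limit, meaning inhibition stronger than a set level, cut at about -70% in these data; inconclusive = activity change between two set negative limits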
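Cell-based HTRF cAMP assay; TSHR cells + compound, TSH EC80 (4nM final), 2 h, 37 deg C. Lysis with anti-cAMP cryptate and cAMP-d2, 30 min RT, read 665/620 nm.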
RORg inh: qHTS for inhibitors of ROR gamma transcriptional activity; Drosophila S2 Gal4-RORgamma UAS-luciferase reporter, 20 h; Potency, µM (top dose mostly 53.6 µM), without a hit: at the highest dose activity change, negative = inhibition, hits mostly inhibitors; 310,000 tested, 5.4% active; AID 2551, 2010; note: potency is the fitted concentration of half-maximal effect; nearly all actives have a fitted effect of over 60% in size
Target sequence (P51450 whole entry, looked up, the tested form may be a part): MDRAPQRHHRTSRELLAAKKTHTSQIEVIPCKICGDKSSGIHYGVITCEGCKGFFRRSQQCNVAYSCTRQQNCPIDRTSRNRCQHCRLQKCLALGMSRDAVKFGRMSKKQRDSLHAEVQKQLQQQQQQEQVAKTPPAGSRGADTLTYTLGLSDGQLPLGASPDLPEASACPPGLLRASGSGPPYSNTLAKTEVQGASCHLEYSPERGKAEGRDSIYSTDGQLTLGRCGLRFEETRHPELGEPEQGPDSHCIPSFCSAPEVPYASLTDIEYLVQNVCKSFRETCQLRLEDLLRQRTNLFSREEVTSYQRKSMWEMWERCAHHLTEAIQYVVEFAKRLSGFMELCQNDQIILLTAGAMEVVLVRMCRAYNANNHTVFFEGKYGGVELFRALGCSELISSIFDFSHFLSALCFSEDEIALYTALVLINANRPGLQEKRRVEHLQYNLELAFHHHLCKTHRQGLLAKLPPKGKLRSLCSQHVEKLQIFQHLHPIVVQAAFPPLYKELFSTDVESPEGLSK
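Luminescence from a UAS-regulated Photinus luciferase reporter in stably transfected Drosophila Schneider cells is measured; decreased signal marks ROR gamma inhibition. Fusion expression is induced by 700 uM copper sulfate for 20 hr.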
ELG1 DNA repair: qHTS screen for small molecules that inhibit ELG1-dependent DNA repair in human embryonic kidney (HEK293T) cells expressing luciferase-tagged ELG1 | Potency, µM (series often up to 46.1 µM), inactives show at the top dose activity change, negative = inhibition, usual class: inhibitors | 330,000 tested, 2.3% active | HEK293T ELG1-luciferase reporter, luminescence, 16 h; DNA damage induced by 5-fluorouridine; note: potency is the fitted concentration of half-maximal effect; nearly all actives have a fitted effect of over 55% in size
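Step one: seed 2,000 cells per well. Step two: pin-transfer compound or DMSO alongside 5-fluorouridine. Step three: incubate 16 hr, 37 °C, 5% CO2. Step four: add ONE-Glo, wait 30 min, read luminescence.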
Gal4-VP16 FLuc: VP16 counterscreen qHTS for inhibitors of ROR gamma transcriptional activity. Drosophila S2 Gal4-VP16 UAS-luciferase, luminescence, 20 h. Potency, µM (top dose mostly 53.6 µM), inactives show top-dose activity, negative = inhibition, most hits filed as inhibitors. 310,000 tested, 3.5% active;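 note: Gal4-VP16 expression switched on by copper sulfate through the metallothionein promoter; potency is the fitted concentration of half-maximal effect; nearly all actives have a fitted effect of over 50% in size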
* marks the source's active call; other numbers are inactive results; ? = inconclusive; . = not tested or not shown; [ ] = another dose, or the depositor's remark. Sampled rows, rich in hits. Any-hit rate of the full collection: about 7.5%. Unless noted, calls come from the whole dose curve; as a rule, active = well fitted curve in the direction sought with a large enough effect; inconclusive = small, poorly fitted or top-dose-only effect, or another doubt; inactive = no such curve, though single readings can be large; an effect the other way counts as inactive or inconclusive. Unless noted, % is set by controls: 0 for no effect and ±100 for the full control effect.

SMILES	B2AR arrestin	TSHR antagonist	RORg inh	ELG1 DNA repair	Gal4-VP16 FLuc
COc1cccc(/C=C/C(=O)OCC(=O)NCc2ccco2)c1OC	0%	6	22%	8%	-16%
Cc1noc(C)c1C(=O)N1CCC[C@@]2(CCN(Cc3nccs3)C2)C1	.	.	4%	.	1%
Cc1cc(Cl)ccc1NC(=S)NCc1cccs1	0%	-13	4µM*	-19%	8.9µM*
Cc1cc(C(=O)N2CCN(c3ncccn3)CC2)c(C)o1	0%	4	22µM*	15%	-1%[0.365 µM]
c1ccc(Cn2cnc3ccccc32)cc1	0%	-9	-30%	-10%	-18%
Cc1cccc(C)c1OCC(=O)OCC(=O)Nc1ccc(Cl)cn1	-4%	1	.	19%	.
Cc1cc(CC(C)CC(C)(C)C)n(O)c(=O)c1 (centres undefined)	.	.	1.1µM*	.	3.2µM*
O=C(OCn1ncc(Cl)c(Cl)c1=O)c1ccccc1Cl	0%	?	-89%	?	13µM*
CCOC(=O)c1ccc(NC(=S)N(CCCN2CCCC2)Cc2cccs2)cc1	0%	-10	-1%	11%	7%
CCCn1c(=O)c(C(=O)NCCc2ccc(OC)cc2)c(O)c2ccccc21	0%	-13	?	-12%	13µM*
Cc1cccc(-n2c(C)c(-c3ccccc3)[nH]c2=S)c1	-1%	9	1.1µM*	4%	7.9µM*
CC1(C)CC(NC(=O)COc2ccc3c4c(c(=O)oc3c2)CCCC4)CC(C)(C)N1	0%	-3	-15%	29%	-8%
Cc1cccc2c1-c1sc(C(=O)NCCCN3CCCC(C)C3)cc1CO2 (centres undefined)	0%	-75*	?	-4%	-15%
N/C(=N\OC(=O)c1ccccc1Br)c1ccc([N+](=O)[O-])cc1	0%	-5	?	?	?
C/C(CCc1ccc2c(c1)OCO2)=N\N=C(/N)SC1CC(=O)N(c2ccc(Cl)cc2)C1=O (centres undefined)	0%	-9	8.9µM*	-1%	?
CCOC(=O)c1cnc2ccc(C)cc2c1Sc1ccccc1	0%	4	-33%	?	-4%
CCCC[C@@H]1CCCO[C@@](C(=O)NCc2ccc(S(C)(=O)=O)cc2)(C(F)(F)F)C1	.	.	-19%	.	1%
Cc1ccc(NC(=O)c2nc[nH]c2C(=O)N2CCc3ccccc3C2)cc1	0%	-3	.	-12%	.
CCC1=NN(C(=O)COc2ccccc2)C(O)(c2ccncc2)C1 (centres undefined)	0%	21	19%	-21%	-19%
CC(C)(C)c1cc(CCC(=O)NCc2ccncc2)cc(C(C)(C)C)c1O	0%	-14	-7%	11%	7%
COC(=O)c1ccc(Oc2nc3c(c(=O)n(C)c(=O)n3C)n2CCC(C)C)cc1	0%	-2	-7%	12%	-3%
CCn1cc(C(=O)O)c(=O)c2cc(F)c(N3CCN(C(=S)NC(=O)c4ccc(OC)cc4)CC3)cc21	0%	-5	?	-5%	-7%
CCOC(=O)c1c(-c2ccc(OC)cc2)csc1NC(=O)CCN1CCOCC1	4%	6	-27%	?	-24%
Cc1ccc(S(=O)(=O)NC(=O)O[C@@H]2C(=O)c3cc(Br)ccc3O[C@H]2c2ccc3c(c2)OCO3)cc1	.	.	-7%	.	4%
Cc1ccc2nc(SCC(=O)NCc3ccco3)[nH]c2c1	0%	-2	32%	?	13%
SMILES	B2AR arrestin	TSHR antagonist	RORg inh	ELG1 DNA repair	Gal4-VP16 FLuc
CCOc1ccccc1NC(=O)C(c1ccccc1)N1CCN(CC(=O)N2CCCC2)CC1 (centres undefined)	0%	.	.	?	.
CCC(=O)NC(=S)Nc1ccc(NC(=O)c2ccc([N+](=O)[O-])cc2Cl)cc1	0%	-10	-29%	5.8µM*	-14%
CCn1c2ccccc2c2nnc(SCCCn3c(=O)[nH]c4ccccc43)nc21	0%	-12	5%	23µM*	?
CCc1cccc(CC)c1NC(=O)/C(C#N)=C/c1ccccc1C(F)(F)F	0%	-11	11µM*	?	10µM*
S=C(N/N=C/c1cccc2ccccc12)Nc1cccc(Cl)c1	0%	-9	0.45µM*	-11%	7.9µM*
COc1cccc(C(=O)N/N=C/c2ccc(Oc3ccc([N+](=O)[O-])cn3)c(OC)c2)c1	0%	-2	6%	-23%	2%
CC(=O)NC(=S)NNC(=O)C(c1ccccc1)c1ccccc1	0%	-1	6.3µM*	?	-6%
CCO/C=C/C(O)(CNC(=O)c1ccc(C(C)(C)C)cc1)C(F)(F)F (centres undefined)	0%	3	-85%	15%	20µM*
O=C(Nc1nccs1)C1CCN(S(=O)(=O)c2c(Cl)cccc2Cl)CC1	3%	-10	8.9µM*	?	9%
Cc1ccc(-c2nn(-c3ccccc3)cc2/C=N/n2c(-c3cccs3)n[nH]c2=S)cc1	0%	-9	?	-16%	-21%
CN(C)c1ccc(N=Nc2ccccc2C(=O)OCC(=O)N2CCCC2)cc1	0%	-13	-23%	?	-26%
NC(=O)C1CCN(c2nc(-c3ccc(F)cc3)cs2)CC1	1%	-14	.	?	.
COc1ccc(NC(=O)c2cc3ccc(O)cc3o/c2=N\O)cc1	-1%	-9	0.063µM*	?	0.1µM*
CCOC(=O)N1CCN(C(=O)CCc2ccc(S(=O)(=O)NCCc3ccccc3)cc2)CC1	-1%	10	?	15µM*	3%
O=C(NC(=S)Nc1nc(-c2ccc(Br)cc2)cs1)c1cccnc1	-1%	-5	1.1µM*	?	?
O=C(c1ccccc1)N1CCC(c2nc(-c3ccc(S(=O)(=O)NCC4CCCO4)cc3)no2)CC1 (centres undefined)	0%	-32	-43%	?	8.9µM*
O=C(NCc1ccccc1)c1ccc2ccccc2n1	-1%	-3	28%	23%	21%
CCC(=O)Nc1cc(ON=C(C)C)cc([N+](=O)[O-])c1	-1%	1	2%	-4%	0%
C=CCOC(=O)C(C(C)=O)C(NC(=O)OC)c1ccc(Cl)cc1 (centres undefined)	.	.	3%[10 µM]	.	6%[10 µM]
Cc1ccc2c(C)cc(=S)[nH]c2c1	0%	-8	4µM*	1%	?
O=C(N/N=C/c1cc([N+](=O)[O-])ccc1O)C1CC1	0%	-12	1.8µM*	18µM*	7.9µM*
O=C(N/N=C/C=C/c1ccccc1)c1cccc(Br)c1	0%	-12	1µM*	11%	5µM*
CC(=O)c1c(N)[nH]c(-c2ccccc2)nc1=S	10%	-6	0.32µM*	-29%	0.79µM*
COc1ccc2nc(SCC(=O)NCc3ccc(S(N)(=O)=O)cc3)[nH]c2c1	-1%	-2	0%	7%	1%
Cc1cc(C(=O)N2CCN(S(=O)(=O)c3ccccc3F)CC2)c(C)o1	0%	-9	13µM*	-7%	7%
CC(C)(C)n1nc2c(c1NC(=O)Cc1ccccc1)CS(=O)(=O)C2	0%	5	-18%	4%	-6%
COc1cc(OC)cc(-c2cc3nc(C)c(CCC(=O)Nc4nc(C)cs4)c(C)n3n2)c1	0%	-3	?	?	?
